Reference: PubChem BioAssay AID686979 (National Center for Advancing Translational Sciences (NCATS), 2013)
Out of some 420,000 compounds screened, about 50,000 (12%) were called active. A call without a number means that no potency is given here. Inconclusive results (about 26%) are left out. The sample holds actives, similar compounds and a random draw of the others, so the mix is not that of the screen. Values without a mark were called inactive. The call rests on the fitted dose curve; in most records, active means well fitted inhibition curve with a large enough effect; inconclusive means small, poorly fitted or top-dose-only effect; inactive means flat fitted curve, though single readings scatter.

Test: qHTS for Inhibitors of human tyrosyl-DNA phosphodiesterase 1 (TDP1): qHTS in cells in presence of CPT; further: nearly all actives have a fitted effect of over 55% in size
Settings: chicken DT40 Tdp1-/-;hTDP1 cells + 20 nM CPT, ATP luminescence, 48 h; series mostly up to 46.2 µM
Method in brief: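 Chicken DT40 Tdp1-/- cells complemented with human TDP1, 400 cells/well, exposed to compounds plus 20 nM camptothecin for at least 48 h at 37 C; viability read as ATP content by CellTiter-Glo luminescence.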
Potency means the concentration at half of the fitted maximal effect.

SMILES	Potency	activity change, negative = growth inhibition
O=C(CCn1c(=O)c2ccccc2n(Cc2ccc(Cl)cc2)c1=O)NCc1ccc2c(c1)OCO2	inactive	
COc1cc(=O)n2c(c1C(=O)NC(C)c1ccco1)CCN(C(=O)c1cn3ccc(C)cc3n1)CC2 (stereo not drawn)	inactive	
O=C(CSc1nnc(CNC(=O)c2ccc(F)cc2)o1)Nc1ccc2c(c1)OCO2	inactive	
COc1ccc(/C=C2\SC(=S)N(CCC(=O)Nc3cccc(C(=O)O)c3)C2=O)cc1OC	inactive	
CCOC(=O)c1c(NC(=O)c2ccc(S(=O)(=O)N3CCCC(C)C3)cc2)sc2c1CCN(C(C)C)C2 (stereo not drawn)	8.2 µM (active)	
O=C(Nc1ccc([N+](=O)[O-])cc1)c1cnn2c1NC(=C1CC1)C=C2C(F)F	inactive	
COCCN(CCOC)S(=O)(=O)NC[C@H]1O[C@@H](n2cnc3c(N)ncnc32)[C@H](O)[C@@H]1O	inactive	
COc1cccc(CNC(=O)[C@@H]2CCCN2C(=O)[C@@H]2CCCN2C(=O)c2ccccc2)c1	inactive	
O=C1CC(=O)Nc2cc(S(=O)(=O)N3CCN(c4cccc(C(F)(F)F)c4)CC3)ccc2N1	inactive	
CCCCCc1c(-c2cccc(Br)c2)ncn1CCc1ccccc1OC	11.6 µM (active)	
CN(CC(=O)Nc1ccc(C(N)=O)cc1)S(=O)(=O)c1ccc2c(c1)OCCO2	inactive	
CCN(CC)S(=O)(=O)c1ccc2nc(COC(=O)c3n[nH]c4ccccc34)[nH]c2c1	inactive	
COc1ccccc1CCNC(=O)CN1C(=O)NC2(CCCC2)C1=O	inactive	
Cc1ccc(NC(=O)CN(C)Cc2ccc(F)cc2)c([N+](=O)[O-])c1	inactive	
COc1ccc(CCNC(=O)CC2SC(=Nc3cc(C)cc(C)c3)NC2=O)cc1OC (stereo not drawn)	inactive	
CCN(Cc1ccncc1)C(=S)Nc1ccccc1C	inactive	
O=C1C(Cc2ccc(O)cc2)NC(=S)N1Cc1ccccc1 (stereo not drawn)	inactive	
COC(=O)Cc1[nH]n(-c2nc3ccccc3s2)c(=O)c1C(C)=Nc1ccc(OC)cc1	5.17 µM (active)	
O=C1CN(C(=O)c2cc(F)cc(F)c2)c2ccccc2N1	inactive	
CCc1cc(=O)oc2c(C)c(OCC(=O)N3CC[C@@]4(O)CCCC[C@H]4C3)ccc12	inactive	
CCn1c(SC)nc(O)c(C(c2ccc(OC)c(O)c2)c2c(O)nc(SC)n(CC)c2=O)c1=O	inactive	
Cc1cc(/C=C2/NC(=O)NC2=O)c(C)n1-c1cccnc1	inactive	
O=C(Nc1cc(S(=O)(=O)N2CCOCC2)ccc1N1CCOCC1)c1c(F)cccc1Cl	inactive	

SMILES	Potency	activity change, negative = growth inhibition
Cc1ccc(-n2c(SCC(=O)N/N=C/C=C/c3ccccc3[N+](=O)[O-])nc3ccccc3c2=O)cc1	inactive	
COc1cc(Cl)c(S(=O)(=O)N2CCN(Cc3ccc4c(c3)OCO4)CC2)cc1Cl	inactive	
Cc1nc2ccc(NC(=S)N3CCC(C)CC3)cc2nc1C	inactive	
COc1cccc(C(=O)N2CCC(n3nccc3NC(=O)C3CCOC3)CC2)c1 (stereo not drawn)	inactive	
O=C(CNS(=O)(=O)c1cccc(C(F)(F)F)c1)Nc1ccccc1F	inactive	
CCOc1cc(/C=N/NC(=O)CN2CCCCC2)ccc1O	inactive	
Cc1ccccc1NC(=O)C1CCCN(C(=O)NCc2ccccc2)C1 (stereo not drawn)	inactive	
CCN(CC)c1ccc(NC(=O)CN2CCN(CC(=O)Nc3ccc(Cl)cc3)CC2)cc1	23.1 µM (active)	
Cc1nc(N)c(Br)c(C)c1Br	inactive	
CC(C=Cc1ccccc1)=NNS(=O)(=O)c1ccc([N+](=O)[O-])cc1	inactive	
O=C(CN1C(=O)NC2(CCCCCC2)C1=O)NCc1cccs1	inactive	
CCN(C(=O)COC(=O)CCOc1cccc(C)c1)c1c(N)n(Cc2ccccc2)c(=O)[nH]c1=O	16.4 µM (active)	
NS(=O)(=O)c1ccc(CCNC(=O)c2ccc([N+](=O)[O-])cc2[N+](=O)[O-])cc1	inactive	
NC(=O)COC(=O)c1sc2cc(F)ccc2c1Cl	inactive	
COc1ccc(Cl)cc1S(=O)(=O)N1CCN(CC(=O)C(C)(C)C)CC1	inactive	
CCc1cccc(C)c1NC(=O)COC(=O)CC1CCCC1	inactive	
Cc1cccc(-c2nnc(SCC(=O)O)n2Cc2ccccc2)c1	inactive	
Cc1cc(C)c(-c2csc(NC(=O)CCCc3nc4ccccc4c(=O)[nH]3)n2)c(C)c1	18.4 µM (active)	
CC(C)C(=O)N1CC(=O)Nc2ccc(F)cc2C1c1ccc(F)cc1 (stereo not drawn)	inactive	
O=c1c(F)cn(C2CCCO2)c(=O)n1Cc1ccccc1Cl (stereo not drawn)	inactive	
Cc1ccc(CNC(=O)CSc2nnc3c(n2)[nH]c2ccc(F)cc23)cc1	inactive	
Cc1cc(NC(=O)[C@H](C)NC(=O)c2ccco2)ccc1Br	inactive	
COc1cc2c(cc1NC(=O)COC(=O)/C=C/c1ccccc1)oc1ccccc12	20.6 µM (active)	

SMILES	Potency	activity change, negative = growth inhibition
Cc1oc(-c2cccc(NC(=O)c3ccccc3)c2)nc1CNC(=O)c1cnc2ccccn2c1=O	inactive	
COc1cc2c(cc1OC)CN(C(=O)c1cc(S(=O)(=O)N3CCCCC3)ccc1Cl)CC2	20.6 µM (active)	
COc1cc(C(=O)NCc2nnc(SCC(=O)c3ccc(Cl)cc3)o2)cc(OC)c1OC	inactive	
COc1cc(C(=O)NCC2(c3ccccc3)CCCC2)ccc1OC(C)C	20.6 µM (active)	
O=C(Nc1ccccn1)C1CCN(S(=O)(=O)c2ccccc2)CC1	inactive	
COc1ccc(CCOC2OC(CO)C(OC(=O)/C=C/c3ccc(O)c(OC)c3)C(O[C@H]3O[C@@H](C)[C@H](O)[C@@H](O)[C@H]3O)C2O)cc1O (stereo partly drawn)	inactive	
CC[C@@]12C(=O)N(c3ccccc3)C(=O)N1[C@H](c1ccc(Br)cc1)[C@@H]1C(=O)N(C(C)(C)C)C(=O)[C@@H]12	16.4 µM (active)	
COc1cc(OC)cc(C(=O)Nc2ccc(-c3nc4ccccc4o3)c(O)c2)c1	18.4 µM (active)	
CC1Oc2ccccc2N(Cc2cccnc2)C1=O (stereo not drawn)	inactive	
Cc1ccc(NC(=O)N2CCC(O)(c3cccnc3)CC2)cc1	inactive	
CC[C@@H](C)[C@@H](C(=O)N1CCN(C(=O)OC(C)(C)C)CC1)n1cc(CCC(=O)O)nn1	inactive	
C[C@H]1CN([C@@H](C)CO)C(=O)CCCn2nncc2CO[C@@H]1CN(C)Cc1ccc(Oc2ccccc2)cc1	23.1 µM (active)	
O=S(=O)(c1ccc2nc(NCc3ccccc3Cl)ccc2c1)N1CCCCC1	10.3 µM (active)	
CN1CCN(C(=O)N2c3ccccc3CCc3ccccc32)CC1	inactive	
COc1ccc(NC(=O)CN(C)C(=O)/C=C/c2cn(Cc3ccccc3)nc2-c2cccnc2)cc1	inactive	
CC1=C(C(=O)N(C)C)CC(CC(=O)NCCc2ccccn2)C(=O)N1CCC1=CCCCC1 (stereo not drawn)	inactive	
Cn1c(SCC(=O)N2CCCC2)nnc1-c1ccc2c(c1)OCO2	inactive	
C=CCOc1cccc(C2C(C(=O)c3ccc(C)o3)=C(O)C(=O)N2CCCn2ccnc2)c1 (stereo not drawn)	inactive	
CCOc1ccc(Br)cc1S(=O)(=O)Nc1ccc(S(=O)(=O)Nc2cc(C)on2)cc1	inactive	
CSc1ncc(Sc2ccccc2)c(C(=O)O)n1	inactive	
COc1ccc(CC(=O)Nc2ccccc2NC(=O)c2ccco2)cc1OC	inactive	
CCC1(C2CCN(Cc3cccnc3)CC2)NC(=O)N(CC2COc3ccccc3O2)C1=O (stereo not drawn)		-5.78% [at 9.04 µM]
